# Measurements published in PubChem BioAssay AID602193 (The Scripps Research Institute Molecular Screening Center, 2012).
# Hit rate of the full screen: of about 1,600 compounds, about 410 (26%) were called active. Shown is part of a subset that was picked to be rich in actives. Values without a mark were called inactive.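 How the source made its calls: active means mean inhibition over triplicates above the low-control well mean plus 3 SD, set per campaign (cut at about 13% in these data); inactive means the rest.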
# Assay: nonselective cAMP signaling inhibitors, parental cells, counter-screen for MC4R biased antagonist project, cell-based, TR-FRET, U2OS, forskolin, triplicate (AID 602193);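 further: signal is single emission at 671 nm which falls as cellular cAMP rises; 0% = forskolin-stimulated wells and 100% = buffer without forskolin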
# Conditions: LANCE TR-FRET, at 6.5 µM, active compounds read high
row,SMILES,inhibition
1,Cc1cccc(N2C(=O)NC(=O)/C(=C\c3cnn(-c4ccccc4)c3)C2=O)c1,14.2% (active)
2,COc1cccc(N2C(=O)NC(=O)/C(=C\c3ccc([N+](=O)[O-])s3)C2=O)c1,0.64%
